# Screening results as filed in PubChem.
# Sa RN4220 lethal: S. aureus RN4220 growth inhibition; inhibition, % (concentration not given with the values); OD600, 16 h; AID 1259311; actives 0.33% (n = 330,000); in the data active = inhibition above about 85%;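 also: plate controls were untreated cells for no effect and reference antibiotic for full effect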
# Rv3671c inh: Rv3671c (M. tuberculosis) protease inhibition; inhibition, % at 5.96 µM; P9WHR9; actives 0.048% (n = 320,000); in the data active = inhibition above about 38%;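 also: extracellular domain of Rv3671c used as enzyme; 0% = enzyme with DMSO and 100% = no enzyme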
# Sa ugtP lethal: growth inhibition of S. aureus ugtP deletion strain. growth inhibition, % (test concentration not listed). actives 0.54% (n = 330,000). S. aureus RN4220 ugtP deletion, OD600 growth, 16 h; in the data active = growth inhibition above about 68%;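 also: plate controls were untreated wells for no effect and antibiotic for full effect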
# Mtb hypoxia rep: reduces hypoxia-regulated biosensor signal in M. tuberculosis. actives 0.1% (n = 300,000). fluorescence inhibition, % (concentration not given with the values). M. tuberculosis hypoxia-regulated fluorescent reporter, fluorescence; in the data active = fluorescence inhibition mostly above about 23%, no sharp cut-off; inactive = mostly below about 17%
# Mtb bLac sens: beta-lactam sensitization of Mtb H37Rv; inhibition, % at 25 µM; actives 0.27% (n = 330,000); M. tuberculosis H37Rv growth with meropenem, percent inhibition; call rule not given here;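 also: growth measured after seven days incubation then overnight dye step; 0% = bacteria only wells and 100% = bacteria with antibiotic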
# Mtb UGM inh: blocks M. tuberculosis UGM enzyme. purified UGM, fluorescence polarization probe displacement. inhibition, % at 10 µM. AID 504406. actives 0.06% (n = 320,000); in the data active = inhibition above about 10%, passing the limit was not always enough
# Target sequence (P9WIQ1 whole entry, looked up): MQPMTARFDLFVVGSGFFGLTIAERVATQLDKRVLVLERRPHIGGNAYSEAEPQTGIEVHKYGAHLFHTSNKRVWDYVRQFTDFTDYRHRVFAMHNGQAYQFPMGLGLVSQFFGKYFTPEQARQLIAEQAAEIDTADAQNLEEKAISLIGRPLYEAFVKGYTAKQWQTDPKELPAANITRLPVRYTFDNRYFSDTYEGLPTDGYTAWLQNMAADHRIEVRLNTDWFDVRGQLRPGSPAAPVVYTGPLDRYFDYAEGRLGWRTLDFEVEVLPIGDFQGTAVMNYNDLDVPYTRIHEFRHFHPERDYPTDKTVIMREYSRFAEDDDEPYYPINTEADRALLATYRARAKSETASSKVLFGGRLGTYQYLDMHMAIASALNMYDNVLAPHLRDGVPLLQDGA
# An asterisk follows results filed as active; i = inactive; . = no result shown. Most compounds without a hit are left out; they make up all but 0.68% or so of the library.
SMILES,Sa RN4220 lethal,Rv3671c inh,Sa ugtP lethal,Mtb hypoxia rep,Mtb bLac sens,Mtb UGM inh
COc1cccc(C=C(C(=O)OCC(=O)NCC2CCCO2)c2ccccc2)c1 (stereo not given),4.7,.,0.9,1.9,.,.
O=C(Nc1nc2c(Cl)cccc2s1)c1ccc([N+](=O)[O-])o1,99.9*,-3.8,100.4*,-6.3,99.4,0.6
CC1CN(C(C)CO)C(=O)c2cccc(NC(=O)Nc3ccc(C(F)(F)F)cc3)c2OC1CN(C)C(=O)Nc1ccc(F)cc1 (stereo not given),-10.3,.,19.7,1.6,.,.
O=C(Nc1cc(Cl)cc(Cl)c1)N1CCCC1,90.6*,-9.1,91.6,19.9,55.8,-0.6
COc1ccc(N(C(=O)c2ccccc2C)S(=O)(=O)c2cccs2)cc1,3.2,-14.5,83.9*,9.1,-1.9,-0.6
CN1CCS/C1=C\C=C1/SC(=S)N(CC(=O)O)C1=O,6.7,.,10.3,47.4*,.,.
CC1CC1C(=O)N1CCN(S(=O)(=O)c2cc(C(F)(F)F)cc(C(F)(F)F)c2)CC1 (stereo not given),86.5*,-17.8,96.1*,5.8,-2.5,0.0
CC(=O)/C(N=Nc1cc2c(c([N+](=O)[O-])c1C)C(C)(C)CC2(C)C)=C(\C)O,-2.9,3.7,89.2*,0.2,1.9,-5.5
Cc1ccc(C2CC=C(C(=O)O)C(c3ccccc3F)N2S(=O)(=O)c2ccc(C)cc2)cc1 (stereo not given),24.0,.,26.1,9.8,.,.
COC(=O)C1=C(c2ccc(OC(F)(F)F)cc2)CC2CCC1N2C(=O)NC1CCCCC1 (stereo not given),-4.0,.,2.9,-6.6,.,.
Cc1nn(-c2ccccc2)c(Cl)c1/C=C1\SC(=S)N(CCCCCC(=O)O)C1=O,37.4,-20.5,17.6,6.4,-4.5,2.3
O=C1OCC2CCCN2C(=O)C(CC(=O)N(CCO)Cc2ccccc2)CC=CCCC1Cc1ccc(F)cc1 (stereo not given),3.1,.,4.3,2.7,.,.
COc1cccc(-c2nc(OC(C)C)c3ccccc3n2)c1,-15.3,-0.9,93.7*,.,64.1,-0.3
O=C(Nc1nnc(C(F)(F)F)s1)c1ccc(Br)s1,83.7,-5.2,80.6*,10.3,40.9,-1.1
C=C[C@]12CC[C@H](OC(C)=O)CC1=CCC1C2CC[C@@]2(C)C1CCC21OCCO1 (stereo not given in full),-5.1,.,92.3*,4.4,.,.
CC(C(=O)NCc1ccc(S(C)(=O)=O)cc1)C1C[C@@]1(C)C(NC(=O)OCc1ccccc1)c1ccccc1 (stereo not given in full),-0.5,.,5.7,16.6,.,.
Cc1ccc(C2C(=C(O)c3ccc(Br)cc3)C(=O)C(=O)N2Cc2ccco2)o1 (stereo not given),10.1,.,-11.9,3.8,.,.
COc1cccc(-n2nnc3c(=O)n(CC=Cc4ccccc4)cnc32)c1,5.8,.,5.8,0.4,.,.
C#CCOC1CC(n2ccc(NC(=O)c3ccccc3)nc2=O)OC1CO (stereo not given),-0.2,.,16.5,19.5,.,.
CC1CC2C3CCC4=CC(=O)C=C[C@]4(C)[C@@]3(Cl)C(O)C[C@]2(C)[C@@]1(OC(=O)c1ccco1)C(=O)CCl (stereo not given in full),-0.5,.,-23.7,-7.6,.,.
COC(=O)C1C(O)C(C)C(O)C(C)C=CC=C(C)C(=O)Nc2c(C)c(OC(C)=O)c3c(c2O)C(=O)C(C)=C2OCOC(=C23)C(C)=CC(C)(O)C(O)C(C)C1O (stereo not given),98.9*,.,99.7*,.,.,.
CCOc1cc(C=NNC(=O)c2cccc([N+](=O)[O-])c2)ccc1OS(=O)(=O)c1ccccc1,58.9,.,98.9*,-6.1,.,.
COC(=O)C1N2C(=O)C(NC(=O)COc3ccccc3)C2SC1(C)C (stereo not given),100.6*,.,100.7*,19.2,.,.
COc1cc(C=O)ccc1OCCOCCOc1ccc(Cl)cc1,0.9,-3.1,5.3,.,5.2,-1.7
Cc1cc(CN(C)C)c(O)c(C2(C)CCCCC2)c1,7.1,9.7,8.0,2.1,-19.0,1.9
SMILES,Sa RN4220 lethal,Rv3671c inh,Sa ugtP lethal,Mtb hypoxia rep,Mtb bLac sens,Mtb UGM inh
CCCNC1=C(C)C(=O)C2=C(C1=O)C(COC(N)=O)[C@]1(OC)C3NC3CN21 (stereo not given in full),99.4*,-5.2,97.3*,.,8.5,-1.6
CC(CCCCC=CC(=O)O)OC1OC(C)C(O)CC1O (stereo not given),5.4,.,1.0,6.4,.,.
O=C(CNc1cccc2ccccc12)NN=Cc1ccc([N+](=O)[O-])o1,99.4*,.,100.2*,-5.5,.,.
NC(=O)c1ccccc1NC(=O)c1ccccc1Cl,1.5,-3.0,4.6,5.1,-1.4,1.9
CCOc1cccc(C=NNc2ccc(S(=O)(=O)N(CC)CC)cn2)c1O,19.8,.,100.1*,1.3,.,.
O=C(Nc1cccc(Cl)c1)c1cc(N=Nc2ccc([N+](=O)[O-])cc2Cl)ccc1O,94.4*,12.9,99.6*,70.1*,10.0,4.8
COc1ccc(NC(=O)/C(Cl)=C(/Cl)S(=O)(=O)Cc2ccc(C)cc2)cn1,37.3,.,98.4*,.,.,.
Cc1ccc(C(=O)COC(=O)c2cccc(NC(=O)c3ccc([N+](=O)[O-])cc3[N+](=O)[O-])c2)cc1,-3.3,-8.9,-14.2,40.6*,99.7,-4.2
Cc1nn(-c2ccccc2)nc1C(=O)Nc1nnc(C(F)(F)F)s1,78.9,-10.0,86.3*,1.2,-9.6,3.7
O=C(O)CC1c2cc(F)ccc2S(=O)(=O)N1C1CCCCC1 (stereo not given),-0.1,.,-2.6,-0.6,.,.
CC(C)n1cc(C2CC3CN(Cc4cccc(Cl)c4)C(=O)[C@]34CCCN24)cn1 (stereo not given in full),2.0,.,-1.3,-0.8,.,.
O=C(O)c1cccc(Nc2nc(-c3ccc([N+](=O)[O-])cc3)nc3ccccc23)c1,5.9,.,1.5,-0.1,11.4,2.7
COc1ccc(C2C=CCN(S(=O)(=O)c3cccc4cccnc34)C(C)C(=O)N2Cc2ccc(F)cc2)cc1 (stereo not given),1.4,.,8.2,-4.3,.,.
Cc1ccc(Oc2ccc(NC(=O)CSc3n[nH]c(N)n3)cc2)cc1,0.7,1.2,91.5*,2.1,-0.9,-1.5
CCC(=O)N1CCN(c2ccc(NC(=S)NC(=O)c3ccc(OC)c([N+](=O)[O-])c3)cc2)CC1,2.3,-1.7,59.1,3.4,.,-2.1
COc1ccc(Nc2nc(-c3ccccc3O)nc3ccccc23)cc1,61.3,-29.9,93.5*,6.5,2.6,-3.2
O=C(CCCNC(=O)C(=Cc1ccc(F)cc1)NC(=O)c1ccccc1)OCc1ccccc1,8.8,.,14.3,0.9,.,.
CC(C)c1ccc(CNc2cc(N3CCCC3)ccc2[N+](=O)[O-])cc1,6.5,-11.9,0.7,13.0,15.2,-1.4
CC(C)=CCCC1=CCC(C=NNC(N)=O)C(C)C1 (stereo not given),1.4,.,93.2*,-0.1,.,.
CN(C)c1ccc(/C=C/c2ccc3c4ccccc4ccc3[n+]2-c2ccccc2)cc1,97.8*,.,97.9*,.,.,.
NCCCCC1CNC(=S)N1CC1(c2ccccc2)CC1 (stereo not given),5.7,.,5.2,21.9,.,.
CC(C)OC(=O)CSc1nc2c(c(C3CC=CCC3)c1C#N)CCC2 (stereo not given),-2.3,0.8,34.6,2.6,6.2,-0.9
CS(=O)(=O)N1c2ccccc2[C@]2(Br)CC3C(=O)NC(Cc4ccccc4)C(=O)N3C12 (stereo not given in full),4.1,.,4.3,15.7,.,.
Cc1nn(-c2ccccc2)c(Cl)c1/C=C1\SC(=S)NC1=O,100.0*,-25.0,99.4*,13.6,10.5,-0.8
O=C(Nc1ccccc1C(=O)Nc1nnc(C(F)(F)F)s1)c1ccccc1Cl,88.0*,-46.7,89.8*,.,1.6,-3.2
